From PubChem BioAssay
GRP78 ERSR act = qHTS for Inducers of the Endoplasmic Reticulum Stress Response (ERSR) in Human Glioma: qHTS. U87-MG GRP78 promoter luciferase reporter, 16 h. Potency, µM, inactives show top-dose activation, most hits filed as activators. actives 0.02% (n = 420,000); further: series mostly up to about 76 µM; % of control where 0% means no effect; nearly all actives have a fitted effect of over 35% in size
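Stably transfected U87-MG human glioma cells carrying a GRP78-based luminescent sensor were seeded at 1000 cells/well, pin-dosed with compounds and incubated 16 h. Luciferase reagent was then added, and end-point luminescence was read after 10 min at room temperature.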
Mito fusion act = qHTS Assay for Small Molecule Inhibitors of Mitochondrial Division or Activators of Mitochondrial Fusion; S. cerevisiae fusion-defective mutant growth rescue, CellTiterGlo 48 h; Potency, µM (series often up to 46.1 µM), for inactives: at the highest dose growth rescue (activation), usual class: activators; actives 0.23% (n = 320,000); AID 485298, 2010; further: % of control where 0% means no effect; nearly all actives have a fitted effect of over 45% in size
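S. cerevisiae fusion-defective temperature-sensitive mutants (e.g. fzo1-1, mgm1-5) grown 48 h at 37C in YPEG (ethanol/glycerol non-fermentable) medium with 23 nl compound per well; growth rescue read as CellTiterGlo luminescence.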
Abeta rescue = qHTS for compounds that reverse cellular toxicity of Amyloid beta (A-beta) peptide in yeast: Primary Screen | yeast expressing A-beta42, growth rescue, OD600, 48 h; response scale: 0% DMSO, 100% iron-clioquinol control | Potency, µM (titrated, usually from 46.1 µM), hits mostly activators | actives 0.063% (n = 410,000); further: nearly all actives have a fitted effect of over 55% in size
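Yeast growth medium received pinned compounds, then yeast cells expressing toxic A-beta were added; plates incubated at 30 C for 48 hr. Growth read as absorbance at 600 nm, normalized to DMSO and equimolar FeCl3 plus clioquinol controls.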
AT treatment = qHTS Assay for Identifying a Potential Treatment of Ataxia-Telangiectasia. AID 485349, 2010. F2112 A-T fibroblasts, KAP-1 phosphorylation AlphaLISA; neocarzinostatin DNA damage 30 min before lysis. actives 0.19% (n = 320,000). Potency, µM (highest dose often 57.5 µM), for inactives: top-dose activation, actives largely listed as activators; further: % of control where 0% means no effect; nearly all actives have a fitted effect of over 45% in size
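ATM-like activity read as KAP-1 phosphorylation via AlphaLISA donor/acceptor antibody pairs after lysis and 6 hr at 25C. Cells were ATM-null patient fibroblasts (F2112, hTERT), dosed 60 min, then exposed to the DSB inducer NCS for 30 min.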
aSyn rescue = qHTS of alpha-syn Inhibitors. Yeast expressing alpha-synuclein, growth rescue, BacTiter-Glo, 24 h. Potency, µM (doses to about 46.1 µM), for inactives: at the highest dose growth rescue (activation), most hits filed as activators. actives 0.14% (n = 370,000); further: % of control where 0% means no effect; nearly all actives have a fitted effect of over 65% in size
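Screening used galactose-induced yeast with toxic alpha-synuclein levels, exposed to compound for 24 hr at 30 deg C. Cell growth, read with BacTiter-Glo luminescence, gave the measured signal.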
TDP-43 yeast inh = qHTS of TDP-43 Inhibitors; TDP-43 expressing yeast growth rescue, BacTiter-Glo, 24 h; Potency, µM (highest dose often 46.1 µM), without a hit: at the top dose growth rescue (activation), most hits filed as activators; actives 1.8% (n = 410,000); AID 652104, 2013; further: % of control where 0% means no effect; nearly all actives have a fitted effect of over 50% in size
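Yeast cells expressing TDP-43 under galactose induction are exposed to compounds for 24 hr at 30 deg C. BacTiter-Glo luminescence measures growth, so protective compounds score as activators.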
* hit, by the source's call; i = inactive; ? = inconclusive; / = not tested or not shown; ! = not active in a repeat; [ ] = dose if it differs, or a comment. Rows were chosen to be rich in hits. Some 2.1% of all compounds tested hit in one or more screens of this group. The call rests on the fitted dose curve; in most records, active means well fitted curve in the direction sought with a large enough effect; inconclusive means small, poorly fitted or top-dose-only effect, or another doubt; inactive means no such curve, though single readings can be large; an effect the other way counts as inactive or inconclusive. Potency means the concentration at half of the fitted maximal effect.

SMILES	GRP78 ERSR act	Mito fusion act	Abeta rescue	AT treatment	aSyn rescue	TDP-43 yeast inh
CCOC(=O)C1=C(O)C(=O)NC(c2ccccc2)=C(OC2CCCCC2)C1	-3%	10µM*	i	0%	-1%	-3%
CCCCN(CC)c1nc(-c2ccncc2)nc2ccccc12	-13%	18µM*	i	3%	10%	?
CC(/C=C/c1ccccc1)=N\NC(N)=S	6%	-4%	i	-1%	0%	13µM*
Cn1c(-c2ccccc2)c(C(=O)CCl)c2ccccc21	-16%	2%	i	?	-2%	18µM*
COC(=O)c1ccccc1NC(=O)c1ccc(=O)n(Cc2cccc(C)c2)c1	-2%	/	i	/	0%	32µM*
O=C(O)c1ccc(-c2ccc(O)c(F)c2)cc1	-1%	-4%	i	-3%	12%	16µM*
COCc1c(C(=O)NCC2CCCN(C)C2)cnn1-c1ncc2c(n1)-c1ccccc1CCC2 (stereo unspecified)	-4%	/	/	/	/	/
CC(C)C1C(=O)N(Cc2cn(CCC3OCCO3)nn2)CCS(=O)(=O)N1Cc1ccc(-c2ccccc2Cl)cc1 (stereo unspecified)	-3%	/	i	/	?	35µM*
COCCOC(=O)C1=C(C)NC(C)=C(C(=O)OC(C)C)C1c1cccc([N+](=O)[O-])c1 (stereo unspecified)	-6%	21µM*!	i	11%	1%	?
COc1ccccc1Cn1c(CNS(=O)(=O)c2cccc([N+](=O)[O-])c2)nc2cccnc21	0%	/	i	/	/	22%
Cc1ccnc(NC(=O)C2CCN(S(=O)(=O)c3ccc4ccccc4c3)CC2)c1	0%	24%	i	-3%	4%	8%
Cn1ncc(Oc2ccc([N+](=O)[O-])cc2)c(Cl)c1=O	-3%	1%	i	40µM*	-4%	7%
COc1ccc(-c2ccc(C(=O)Nc3cccc(NS(C)(=O)=O)c3)c3occc23)c(C)c1	-2%	/	i	/	-7%	14µM*
CC(=O)N1CCN(c2cc(-c3ccccc3)nc3cc(-c4cccc(Cl)c4)nn23)CC1	-6%	/	i	/	-11%	2.2µM*
COc1ccc2sc(N(Cc3cccnc3)C(=O)c3cccs3)nc2c1	7%	/	i	/	/	18%
CC1CCN(C(=O)c2ccc(NC3=C(Cl)C(=O)N(Cc4ccccc4)C3=O)cc2)CC1	-10%	?	i	-8%	?	16%
O=C(Nc1ccc(F)cc1)N1CCN(c2nc3ccccc3s2)CC1	-4%	-1%	i	-5%	8%	9%
Cc1cccc(N2CCN(S(=O)(=O)c3ccc4c(c3)NC(=O)C(C)S4)CC2)c1C (stereo unspecified)	-4%	11µM*	i	-16%	-4%	?
CN(NC(=O)c1ccc(Cl)cc1)c1ncc(C(F)(F)F)cc1Cl	-5%	-2%	i	3%	-2%	3%
CCc1nc(SCc2ccc(Cl)cc2)n[nH]1	5%	9%	i	2%	3%	13µM*
CN(C)c1nc(Cl)nc(N(C#N)CCOc2ccccc2)n1	0%	-4%	i	-2%	1%	11µM*
CCOC(=O)C1=CN(Cc2cccc(F)c2)S(=O)(=O)NC1c1ccc(F)c(Cl)c1 (stereo unspecified)	-5%	/	i	8%	4%	10%
O=C1c2ccccc2N2C(=O)c3ccccc3[C@H]2N1c1ccccc1	-4%	5%	i[9.22 µM]	/	6%	20µM*
O=[N+]([O-])c1cc(/C=N/O)ccc1Sc1ccccc1	-1%	29%	i	-5%	19%	3.2µM*
CC(=O)Nc1c(NC(C)C)c2ccccc2oc1=O	-2%	0%	i	8%	-1%	-4%
SMILES	GRP78 ERSR act	Mito fusion act	Abeta rescue	AT treatment	aSyn rescue	TDP-43 yeast inh
Cc1ccc(NC(=O)CCSc2nnnn2-c2ccc3c(c2)OCO3)cc1C	-4%	5%	i	12%	14%	18µM*
COc1ccccc1C/C(N)=N/OC(=O)c1ccc2c(c1)OCO2	?	9%	i	6%	-71%	?
COc1ccc(/C=N/NC(=O)C[n+]2ccccc2)c(OC)c1OC	-4%	-6%	i	1%	22µM*	17%
COc1cc(C)c(CN2CCC3(CCC(CNC(=O)c4ccnn4C)O3)CC2)cc1C (stereo unspecified)	-4%	/	/	/	/	/
CCCn1nc(NC(=O)c2ccco2)c2cc3ccc(C)cc3nc21	-4%	4%	i	26%	-2%	-1%
CCNC(=S)N/N=C/c1cc(C)n(-c2ccc(Cl)cc2)c1C	11%	29%	i	13%	6%	?
C[C@H](NC(=O)c1ccc(Cl)c(S(=O)(=O)N2CCOCC2)c1)c1nc2ccccc2[nH]1	-2%	2%	i	-2%	-2%	-15%
CCCc1ccc(S(=O)(=O)Nc2ccc(C)c(NS(C)(=O)=O)c2)cc1	-11%	5.6µM*	i	?	-5%	-21%
Cc1ccc(/C(N)=N/OC(=O)c2cccc(F)c2)cc1	6%	5%	i	21%	-30%	-15%
C/C(=N\Nc1cc(C(F)(F)F)ccc1Cl)c1ccccc1O	-5%	0%	i	26%	0%	24%
CCOc1cc(/C=N/NC(=O)COc2ccc(Cl)cc2)ccc1OS(=O)(=O)c1ccccc1	-2%	13µM*	i	-3%	24%	13%
Cc1cnc(C(=O)NCc2c(C)ncc3c2CCN(C(=O)/C=C/c2cccs2)C3)cn1	-3%	/	/	/	/	/
COCc1c(C(=O)NC2CCOC(C)(C)C2)cnn1-c1nccc(-c2cccs2)n1 (stereo unspecified)	0%	/	/	/	/	/
COc1ccc(C(=O)OCc2c(-c3ccccc3)ncc3ccccc23)cc1	-1%	/	i	10%	19%	?
COC(=O)c1ccc2nc(-c3ccc(Cl)cc3)c(Cc3cccc(Cl)c3)n2c1	/	/	i	/	-1%	20%
COc1ccccc1N1CCN(C(=O)COc2cccc3ccccc23)CC1	-2%	11%	i	4%	?	35µM*
CC1CCN(C2CCN(S(=O)(=O)c3ccc(C(F)(F)F)cc3)CC2)CC1	-5%	11µM*	i	5%	-3%	-12%
Cc1c(Cl)cccc1Nc1nc(N)nc(CSc2nc3ccccc3s2)n1	-1%	8.9µM*	i	0%	-13%	16µM*
Oc1ccc(NCc2ccccc2OCc2ccc(Cl)cc2)cc1	?	/	i	/	/	?
